From PubChem BioAssay come the findings set out here.

The subject of this experiment is PRMT1 (protein arginine N-methyltransferase 1). The experiment is described as follows: PRMT1 binders on small-molecule microarrays, primary screen, biochemical, small-molecule microarray, 635 nm fluorescence (AID 1088).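 Also: binding of Prmt1 protein to compounds spotted on small-molecule microarray slides.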 The note with it: small-molecule microarray binding, higher = more signal.
`COC(=O)[C@@]1(Cc2ccc(F)cc2)[C@H]2c3cc(C(=O)N(C)C)n(CCc4ccc(O)c(O)c4)c3C[C@H]2CN1C(=O)c1ccccc1` registered a composite z-score of -0.0562.

`[N-]=[N+]=Nc1ccccc1C[C@]1(C(=O)N2CCOCC2)N=C(c2ccc(OCCCO)cc2)O[C@H]1c1ccccc1N=[N+]=[N-]` showed a composite z-score of 1.53.

On to `COCCOC(=O)N1C(=O)[C@@]2(c3cc(C#CCCO)ccc31)[C@H](c1ccc(OCCO)cc1)N1[C@H](c3ccccc3)[C@H](c3ccccc3)OC(=O)[C@H]1[C@@H]2C(=O)N1CCCCCCC1`, for which the composite z-score was determined as 1.54.

Take `COC(=O)C(CC#Cc1ccc2c(c1)[C@]1(C(=O)N2)[C@H](c2ccc(OCCO)cc2)N2[C@H](c3ccccc3)[C@H](c3ccccc3)OC(=O)[C@H]2[C@@H]1C(=O)N1CCCCCCC1)C(=O)OC`: the composite z-score was found to be 1.54.

`O=C1C[C@@](C(=O)O)(c2ccc([N+](=O)[O-])cc2)[C@@H](c2ccc(CO)cc2)N1C1CCCCC1`: the composite z-score is 1.54.

For `C=CC[C@]1(C(=O)NCC(O)CO)COC(c2ccc(OCCCO)cc2)=N1` (stereo not given in full), the composite z-score is -0.726.

`C=C(COC)C(=O)CC[C@H](OC(=O)c1cccnc1)c1ccc(OCCO)cc1`: the composite z-score worked out at 1.52.

With `C=CCNC(=O)[C@H]1[C@@H]2C(=O)O[C@@H](c3ccccc3)[C@@H](c3ccccc3)N2[C@@H](c2ccc(OCCO)cc2)[C@]12C(=O)Nc1ccccc12`, the composite z-score was found to be 1.18.

`C=CC1c2cc(O)c(OC)cc2CCN1C` (stereo not given): the composite z-score is -0.648.

Consider `CC1CC/C=C\[C@H]2OC34C=CCN(c5ccc(Cl)cc5)C(=O)[C@H]3N(CCCCCCO)C(=O)[C@]4(C)C2C(=O)O1` (stereo not given in full), for which the composite z-score is -0.106.

`CCCC=C(CCC)[C@@H](NC(=O)c1ccc(C(F)(F)F)cc1)c1ccc(C(F)(F)F)cc1` returned a composite z-score of 1.41.

As for `Cc1ccccc1C(O)C1C=CC2C(=O)N(c3ccccc3)C(=O)C2N1Nc1ccccc1` (stereo not given), the composite z-score was 1.53.

`CCOC(=O)C[C@H]1[C@H](OC(=O)c2ccccc2-c2ccccc2)[C@@H](NC(=O)c2ccc3ccccc3c2)c2cc(OCCCO)ccc2N1C(=O)Cc1ccc(OC)cc1` returned a composite z-score of -0.793.

Molecule `COc1ccc(C(=O)Nc2ccc3c(c2)[C@@]2(O[C@H](CCO)[C@@H]([Si](C)(C)c4ccc(OC)cc4)[C@@H]2C)C(=O)N3Cc2ccccc2)cc1` returned a composite z-score of 1.28.

In the case of `COCCOC(=O)N1C(=O)[C@@]2(c3cc(C#CCC(C(=O)OC)C(=O)OC)ccc31)[C@H](c1ccc(O)cc1)N1[C@H](c3ccccc3)[C@H](c3ccccc3)OC(=O)[C@H]1[C@@H]2C(=O)Nc1nc2ccccc2s1`, the composite z-score is 1.53.

`C=C(COC)/C(=C/C[C@H](OC(C)=O)c1ccccc1OCCO)c1cc(C(=O)OC)ccc1OC`: the composite z-score stood at 1.48.

For the molecule `O=C1[C@H]2C=C(I)[C@H](C[C@@H]2OCCCCCCO)[C@@]12CO2`, the composite z-score was -0.134.

`CCCCC(=C=CC[C@H](O)c1ccc(CO)o1)CCO` came in with a composite z-score of 1.49.

`COc1ccccc1CN1C(=O)c2ccccc2[C@](Cc2ccccc2I)(C(=O)NCC(C)C)[C@@H]1c1ccc(CO)cc1` yielded a composite z-score of 1.33.

In turn, `C=CCC(OC(C)=O)[C@@H]1[C@@H](N(Cc2ccc(-c3ccccc3)cc2)C(=O)c2cccc3ccccc23)c2cc(OCCCO)ccc2N1C(=O)Cc1ccc(OC)cc1` (stereo not given in full) had a composite z-score of -0.159.

As for `CC(C)N1C(=O)c2ccccc2[C@](C)(C(=O)NCC(F)(F)F)[C@@H]1c1ccc(CO)cc1`, the composite z-score was -0.42.

Take `O=C1NC(=O)C2C1C=CC(C(O)c1ccc([N+](=O)[O-])cc1)N2Nc1ccccn1` (stereo not given): the composite z-score is -0.453.

The molecule `CN1C(=O)C2C=CC(C(O)c3ccc(-c4ccccc4)s3)N(NC(=O)OC(C)(C)C)C2C1=O` (stereo not given) returned a composite z-score of 0.938.

`CN(C)CCCNC(=O)[C@@]1(C)c2ccccc2C(=O)N(Cc2ccc(OC(F)(F)F)cc2)[C@H]1c1ccc(CO)cc1` registered a composite z-score of 1.21.

Turning to `COCCCNC(=O)[C@@]1(CCS(=O)(=O)c2ccccc2)COC(c2ccc(OCCCO)cc2)=N1`, the composite z-score was 1.36.

Take `COC(=O)[C@@]1(Cc2ccc(OC)cc2)[C@H]2c3cc(C(=O)N4CCCC4)n(Cc4ccc(C(F)(F)F)nc4)c3C[C@H]2CN1C(=O)c1ccccc1`: the composite z-score was determined as 0.0861.

Take `COC(=O)C(CC#Cc1ccc2c(c1)[C@]1(C(=O)N2)[C@H](c2ccccc2OCCO)N2[C@H](c3ccccc3)[C@H](c3ccccc3)OC(=O)[C@H]2[C@@H]1C(=O)N1CCc2cc(OC)c(OC)cc2C1)C(=O)OC`: the composite z-score was determined as 1.53.

The molecule `COc1ccc(C(O)C2C=CC3C(=O)N(C)C(=O)C3N2N(c2ccccc2)c2ccccc2)cc1` (stereo not given) returned a composite z-score of 0.923.

Molecule `COCCOC(=O)N1C(=O)[C@@]2(c3cc(C#CCC(C(=O)OC)C(=O)OC)ccc31)[C@H](C(=O)Nc1nc3ccccc3s1)[C@H]1C(=O)O[C@H](c3ccccc3)[C@H](c3ccccc3)N1[C@@H]2c1ccc(O)cc1` displayed a composite z-score of 1.53.

Molecule `CC(C)(C)N1CC=CC23O[C@@H]4C=CCCOC(=O)C4[C@H]2C(=O)N(CCCCCCO)[C@@H]3C1=O` (stereo not given in full) had a composite z-score of 0.647.

Take `O=C1C[C@@](C(=O)NCc2ccccc2)(c2ccc([N+](=O)[O-])cc2)[C@@H](c2ccc(CO)cc2)N1C1CCCCC1`: the composite z-score is 1.57.

`Cc1ccc(S[C@]2(C(=O)NCc3ccccc3)CC(=O)N(Cc3ccccc3C(F)(F)F)[C@@H]2c2ccc(CO)cc2)cc1` had a composite z-score of 0.884.

`COCCOC(=O)N1C(=O)[C@@]2(c3cc(C#CCCO)ccc31)[C@H](C(N)=O)[C@H]1C(=O)O[C@H](c3ccccc3)[C@H](c3ccccc3)N1[C@@H]2c1ccccc1OCCO` had a composite z-score of 1.54.

As to `CC(C)=C1C(=O)C(c2ccccc2)=C2CN3C(=O)N(CCc4ccccc4)C(=O)[C@]3(C)[C@H]21`, the composite z-score was -0.638.

In the case of `CC(C)(C)OC(=O)CC[C@@]1(C(=O)NCCN2CCOCC2)N=C(c2ccc(OCCCO)cc2)O[C@@H]1c1ccccc1CN=[N+]=[N-]`, the composite z-score is 1.09.
